Measurements reported in PubChem BioAssay AID1159580 (chemical genetic matrix, 2015).
Several values for one entry are separate records, joined by “and”; a condition that tells them apart may be missing. Identical values can stand only once. Among all 5,500 compounds or so, about 2,000 (36%) were called active. Another 18% or so got no clear call; they are omitted. Rule as the data show it: active = normalized growth mostly below about 0.91 (no sharp cut-off); inconclusive = no clear call, values can overlap the other calls; inactive = mostly above about 0.92. The list shows a part of the results.

Assay: chemical genetic growth profiling, strain panel (AID 1159580);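 also: tested at 20 µM; growth read once vehicle control cultures reached saturation at 30 °C; 1 = growth at the plate median or of vehicle wells; lower values mean less growth of the strain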
Settings: growth OD

Measured: normalized growth

CC1(C)C2(Cl)C(Cl)C(Cl)C(Cl)(C(Cl)Cl)C1(Cl)C2Cl (configuration not stated)
active: S. cerevisiae deletion strains, locus YLR418C, strain cdc73, stronger effect = lower value 0.755 | S. cerevisiae deletion strains, locus YNL307C, strain MCK1, stronger effect = lower value 0.544 | S. cerevisiae deletion strains, locus YOR184W, strain ser1, stronger effect = lower value 0.809 | S. cerevisiae deletion strains, locus YPR163C, strain tif3, stronger effect = lower value 0.91
inactive: S. cerevisiae deletion strains, locus YAL013W, strain DEP1, stronger effect = lower value 0.98 | S. cerevisiae deletion strains, locus YBR021W, strain FUR4, stronger effect = lower value 0.985 | S. cerevisiae deletion strains, locus YBR229C, strain ROT2, stronger effect = lower value 0.985 | S. cerevisiae deletion strains, locus YCL029C, strain bik1, stronger effect = lower value 0.982 | S. cerevisiae deletion strains, locus YDL035C, strain GPR1, stronger effect = lower value 0.947 | S. cerevisiae deletion strains, locus YDL074C, strain BRE1, stronger effect = lower value 0.918 | S. cerevisiae deletion strains, locus YDL101C, strain DUN1, stronger effect = lower value 0.982 | S. cerevisiae deletion strains, locus YDL134C, strain PPH21, stronger effect = lower value 0.981 | S. cerevisiae deletion strains, locus YDL185W, strain tfp1, stronger effect = lower value 0.976 | S. cerevisiae deletion strains, locus YDL192W, strain arf1, stronger effect = lower value 0.98 | S. cerevisiae deletion strains, locus YDR101C, strain arx1, stronger effect = lower value 0.993 | S. cerevisiae deletion strains, locus YDR150W, strain NUM1, stronger effect = lower value 0.994 | S. cerevisiae deletion strains, locus YDR162C, strain NBP2, stronger effect = lower value 0.968 | S. cerevisiae deletion strains, locus YDR318W, strain mcm21, stronger effect = lower value 0.95 | S. cerevisiae deletion strains, locus YDR388W, stronger effect = lower value 0.964 | S. cerevisiae deletion strains, locus YDR502C, strain sam2, stronger effect = lower value 0.957 | S. cerevisiae deletion strains, locus YEL061C, strain CIN8, stronger effect = lower value 0.992 | S. cerevisiae deletion strains, locus YER110C, stronger effect = lower value 0.984 | S. cerevisiae deletion strains, locus YER155C, strain BEM2, stronger effect = lower value 1 | S. cerevisiae deletion strains, locus YER167W, strain BCK2, stronger effect = lower value 0.975 | S. cerevisiae deletion strains, locus YGL078C, strain dbp3, stronger effect = lower value 0.982 | S. cerevisiae deletion strains, locus YGL086W, strain mad1, stronger effect = lower value 0.962 | S. cerevisiae deletion strains, locus YGL248W, strain PDE1, stronger effect = lower value 0.979 | S. cerevisiae deletion strains, locus YGR078C, strain PAC10, stronger effect = lower value 0.94 | S. cerevisiae deletion strains, locus YGR135W, strain pre9, stronger effect = lower value 0.951 | S. cerevisiae deletion strains, locus YGR229C, strain SMI1, stronger effect = lower value 0.865 | S. cerevisiae deletion strains, locus YGR252W, strain gcn5, stronger effect = lower value 0.956 | S. cerevisiae deletion strains, locus YHR030C, strain SLT2, stronger effect = lower value 0.995 and 0.96 | S. cerevisiae deletion strains, locus YHR079C, strain IRE1 (second series), stronger effect = lower value 0.975 | S. cerevisiae deletion strains, locus YHR079C, strain IRE1, stronger effect = lower value 0.946 | S. cerevisiae deletion strains, locus YHR094C, strain hxt1, stronger effect = lower value 0.981 | S. cerevisiae deletion strains, locus YHR129C, strain ARP1, stronger effect = lower value 0.984 | S. cerevisiae deletion strains, locus YHR200W, strain rpn10, stronger effect = lower value 0.979 | S. cerevisiae deletion strains, locus YIL066C, strain RNR3, stronger effect = lower value 0.891 | S. cerevisiae deletion strains, locus YIL073C, strain SPO22, stronger effect = lower value 0.829 | S. cerevisiae deletion strains, locus YIL125W, strain kgd1, stronger effect = lower value 0.981 | S. cerevisiae deletion strains, locus YIR030C, strain dcg1, stronger effect = lower value 0.978 | S. cerevisiae deletion strains, locus YJL095W, strain BCK1, stronger effect = lower value 0.954 and 0.978 | S. cerevisiae deletion strains, locus YJL134W, strain LCB3, stronger effect = lower value 0.991 | S. cerevisiae deletion strains, locus YJL168C, strain set2, stronger effect = lower value 0.978 | S. cerevisiae deletion strains, locus YJL187C, strain SWE1 (second series), stronger effect = lower value 0.983 | S. cerevisiae deletion strains, locus YJR043C, strain POL32, stronger effect = lower value 1.01 | S. cerevisiae deletion strains, locus YJR066W, strain TOR1, stronger effect = lower value 0.935 | S. cerevisiae deletion strains, locus YJR075W, strain HOC1, stronger effect = lower value 0.954 | S. cerevisiae deletion strains, locus YKL009W, strain mrt4, stronger effect = lower value 0.971 | S. cerevisiae deletion strains, locus YKL068W, stronger effect = lower value 0.971 | S. cerevisiae deletion strains, locus YKL085W, strain MDH1 (second series), stronger effect = lower value 0.968 | S. cerevisiae deletion strains, locus YKL085W, strain MDH1, stronger effect = lower value 0.968 | S. cerevisiae deletion strains, locus YKL190W, strain CNB1, stronger effect = lower value 0.989 | S. cerevisiae deletion strains, locus YKR001C, strain vps1, stronger effect = lower value 0.932 | S. cerevisiae deletion strains, locus YLR039C, strain RIC1, stronger effect = lower value 0.79 | S. cerevisiae deletion strains, locus YLR058C, strain SHM2, stronger effect = lower value 0.978 | S. cerevisiae deletion strains, locus YLR102C, strain apc9, stronger effect = lower value 0.986 | S. cerevisiae deletion strains, locus YLR113W, strain HOG1, stronger effect = lower value 0.948 | S. cerevisiae deletion strains, locus YLR262C, strain YPT6, stronger effect = lower value 0.768 | S. cerevisiae deletion strains, locus YLR268W, strain sec22, stronger effect = lower value 0.956 | S. cerevisiae deletion strains, locus YLR330W, strain CHS5, stronger effect = lower value 0.992 | S. cerevisiae deletion strains, locus YLR342W, strain FKS1 (second series), stronger effect = lower value 0.893 | S. cerevisiae deletion strains, locus YLR371W, strain rom2, stronger effect = lower value 0.986 | S. cerevisiae deletion strains, locus YML016C, strain PPZ1, stronger effect = lower value 0.984 | S. cerevisiae deletion strains, locus YML032C, strain rad52, stronger effect = lower value 0.954 | S. cerevisiae deletion strains, locus YML124C, strain tub3, stronger effect = lower value 0.982 | S. cerevisiae deletion strains, locus YMR078C, strain ctf18, stronger effect = lower value 0.961 | S. cerevisiae deletion strains, locus YMR223W, strain ubp8, stronger effect = lower value 0.939 | S. cerevisiae deletion strains, locus YMR263W, strain SAP30, stronger effect = lower value 0.993 | S. cerevisiae deletion strains, locus YMR307W, strain GAS1, stronger effect = lower value 0.887 | S. cerevisiae deletion strains, locus YNL067W, strain RPL9B, stronger effect = lower value 0.987 | S. cerevisiae deletion strains, locus YNL128W, strain TEP1, stronger effect = lower value 0.993 | S. cerevisiae deletion strains, locus YNL153C, strain GIM3, stronger effect = lower value 0.986 | S. cerevisiae deletion strains, locus YNL183C, strain NPR1, stronger effect = lower value 0.943 | S. cerevisiae deletion strains, locus YNL233W, strain BNI4, stronger effect = lower value 0.989 | S. cerevisiae deletion strains, locus YNL250W, strain rad50, stronger effect = lower value 0.969 | S. cerevisiae deletion strains, locus YNL271C, strain bni1, stronger effect = lower value 0.97 | S. cerevisiae deletion strains, locus YNL298W, strain CLA4, stronger effect = lower value 0.971 | S. cerevisiae deletion strains, locus YNL322C, strain KRE1, stronger effect = lower value 0.994 | S. cerevisiae deletion strains, locus YNR052C, strain pop2, stronger effect = lower value 0.963 | S. cerevisiae deletion strains, locus YOL006C, strain TOP1, stronger effect = lower value 0.867 | S. cerevisiae deletion strains, locus YOL012C, strain htz1 0.99 | S. cerevisiae deletion strains, locus YOL147C, strain pex11, stronger effect = lower value 0.982 | S. cerevisiae deletion strains, locus YOR061W, strain CKA2, stronger effect = lower value 0.994 | S. cerevisiae deletion strains, locus YOR069W, strain VPS5, stronger effect = lower value 0.984 | S. cerevisiae deletion strains, locus YOR136W, strain idh2, stronger effect = lower value 0.966 | S. cerevisiae deletion strains, locus YOR144C, strain elg1, stronger effect = lower value 0.981 | S. cerevisiae deletion strains, locus YOR231W, strain MKK1, stronger effect = lower value 0.964 | S. cerevisiae deletion strains, locus YOR316C, strain cot1, stronger effect = lower value 0.977 | S. cerevisiae deletion strains, locus YPL055C, strain LGE1, stronger effect = lower value 0.96 | S. cerevisiae deletion strains, locus YPL241C, strain CIN2, stronger effect = lower value 0.993 | S. cerevisiae deletion strains, locus YPL256C, strain CLN2, stronger effect = lower value 0.9 | S. cerevisiae deletion strains, locus YPR119W, strain clb2, stronger effect = lower value 0.976 | S. cerevisiae deletion strains, locus YPR141C, strain kar3, stronger effect = lower value 0.957 | S. cerevisiae deletion strains, locus YPR167C, strain met16, stronger effect = lower value 0.974 | S. cerevisiae deletion strains, strain wtn01, stronger effect = lower value 0.966 | S. cerevisiae strains, strain wild type, stronger effect = lower value 0.986
